Bioassay records: PubChem, several laboratories
In the library only some 4.1% were active in any assay of this set; here they are far more common.
DAX1 inh-1 = DAX1 (NR0B1) inhibitors, primary screen, cell-based, HEK293, Gal4-DAX1, luciferase luminescence; Nuclear receptor subfamily 0 group B member 1 (Homo sapiens), P51843; HEK293 Gal4-DAX1 luciferase reporter; inhibition, % at 6.75 µM; 340,000 tested, 0.99% active; AID 504766, 2011;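 active = inhibition above the mean over all tested compounds plus 3 SD, cut at about 4.2% in these data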;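 also: 0% = DAX1-transfected cells with DMSO and 100% = empty-vector control cells with DMSO; inhibition shows as a rise in luminescence from relieved DAX1 repression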
Target sequence (P51843 207-470 limits assumed): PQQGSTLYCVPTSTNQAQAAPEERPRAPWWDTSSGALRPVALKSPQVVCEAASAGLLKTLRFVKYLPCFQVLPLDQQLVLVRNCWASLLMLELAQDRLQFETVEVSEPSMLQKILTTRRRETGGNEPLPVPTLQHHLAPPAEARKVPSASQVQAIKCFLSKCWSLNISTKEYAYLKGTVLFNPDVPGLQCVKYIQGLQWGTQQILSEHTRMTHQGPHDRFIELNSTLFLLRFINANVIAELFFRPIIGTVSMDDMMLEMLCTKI
ssDAF-12 act = S. stercoralis DAF-12 nuclear receptor activators, primary screen, cell-based, luminescence, HEK293, GRIP1 co-expression, lit1-tk-luc. HEK293 ssDAF-12/GRIP1 lit1-tk-luc reporter; % of 3 µM dafachronic acid response. activation, % at 6.8 µM. 370,000 tested, 1% active. AID 652126, 2013;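 active = activation above the mean over all tested compounds plus 3 SD, cut at about 0.9% in these data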;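 also: 0% = DMSO-only wells and 100% = 3 µM delta7-dafachronic acid wells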
DAX1 inh-2 = DAX1 (NR0B1) inhibitors on StAR promoter, primary screen, cell-based, luminescence, SF-1 (NR5A1), full-length DAX-1 | HEK293T StAR-luciferase reporter, SF-1/DAX-1 repression relief | inhibition, % at 6.8 µM | 370,000 tested, 1.1% active;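 active = inhibition above the mean over all tested compounds plus 3 SD, cut at about 3.6% in these data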;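 also: 0% = DAX-1 cells with DMSO and 100% = cells lacking DAX-1 with DMSO; higher inhibition means more luminescence from relief of DAX-1 repression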
hgDAF-12 ag = H. glycines DAF-12 receptor agonists, primary screen, cell-based, luminescence, HEK293, GAL4 fusion, UAS-luciferase. Nuclear hormone receptor DAF-12 (Heterodera glycines), GAL4 fusion. activation, % at 6.8 µM. AID 687014, 2013. HEK293 GAL4-hgDAF12 UAS-luciferase reporter, agonist luminescence; normalized to butyrate control. 370,000 tested, 1.8% active;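 active = activation above a cutoff set at the mean of all screened compounds plus 3 SD, cut at about 10% in these data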;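 also: 0% = DMSO wells and 100% = sodium butyrate wells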
PolyA inhibitor = polyadenylation inhibitors in yeast reporter cells, primary screen, luminescence, S. cerevisiae | S. cerevisiae SKY197-pL101 polyadenylation reporter, beta-gal luminescence; efflux-impaired pdr1/pdr3 knockout yeast; score 100 = 6 SD above DMSO | activity score, % at 12 µM | 300,000 tested, 0.02% active | AID 1875, 2009;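 active = lowest replicate activity score at least 50, where 100 means six control SD above control mean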;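 also: yeast exposed to compound for 9 h at 30 °C; higher score means more reporter readthrough which indicates perturbed polyadenylation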
hcDAF12 agonist = H. contortus DAF-12 nuclear receptor activators, primary screen, cell-based, luminescence, HEK293, lit1-tk-luc reporter. HEK293 hcDAF-12 lit1-tk-luc reporter; 0% DMSO, 100% Δ7-dafachronic acid. activation, % at 6.8 µM. 370,000 tested, 1.4% active. AID 652067, 2013;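 active = activation above the mean of all tested compounds plus 3 SD, cut at about 5.5% in these data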;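 also: 100% = response to 3 µM Δ7-dafachronic acid high control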
LXR ag = LXR agonists, Gal4 luciferase reporter, confirmation, counter-screen for hcDAF-12 agonist project, cell-based, luminescence, HEK293, H. contortus campaign. 3,400 tested, under 10 active. shares compounds with hcDAF12 agonist. HEK293 Gal4-LXR tk-luc reporter, 24 h; normalized: DMSO 0%, positive control 100%. activation, % at 6.8 µM;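 active = mean percent activation of the reporter above a cutoff set as the average over tested compounds plus their standard deviation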
hcDAF12 conf = H. contortus DAF-12 receptor agonists, confirmation, cell-based, luminescence, HEK293, lit1-tk-luc, triplicate; shares compounds with hcDAF12 agonist; HEK293 hcDAF-12 lit1-tk-luc reporter; % of Δ7-dafachronic acid response; activation, % at 6.8 µM; 3,400 tested, 61% active; AID 743032, 2013;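 active = mean activation across triplicate tests above the threshold derived from the earlier primary screen, cut at about 5.5% in these data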;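 also: 0% = DMSO only wells and 100% = 3 µM Δ7-dafachronic acid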
hgDAF12 ag = H. glycines DAF-12 receptor agonists, confirmation, cell-based, luminescence, HEK293, GAL4-LBD fusion; shares compounds with hgDAF-12 ag; HEK293 GAL4-hgDAF12 luciferase reporter, agonist mode; percent of butyrate response; activation, % at 6.8 µM; 3,300 tested, 80% active; AID 743050, 2013;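 active = mean activation over triplicate wells above the hit cutoff derived from the earlier primary screen, cut at about 11% in these data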;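 also: 0% = DMSO low control and 100% = 2 mM sodium butyrate high control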
LXR ag 2 = LXR agonists, Gal4 luciferase reporter, confirmation, counter-screen for hgDAF-12 agonist project, cell-based, luminescence, HEK293, H. glycines campaign; shares compounds with hgDAF-12 ag; 24 h; activation, % at 6.8 µM; 3,300 tested, under 10 active;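 active = mean activation of the triplicate above a set limit carried over from the primary screen, none filed active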
The depositor's hits bear a star; . = not tested or not shown.

SMILES | DAX1 inh-1 | ssDAF-12 act | DAX1 inh-2 | hgDAF-12 ag | PolyA inhibitor | hcDAF12 agonist | LXR ag | hcDAF12 conf | hgDAF12 ag | LXR ag 2
O=C(Cc1cccs1)NC1(C(=O)NC2CCCC2)CCCCC1 | 1.3 | -1.9 | -0.7 | 3.5 | 7.2 | 0.3 | . | . | . | .
c1cc(-c2cc3c(o2)CCCC3OCCN2CCOCC2)cs1 (centres undefined) | . | -1.1 | -2.0 | -1.3 | . | -2.4 | . | . | . | .
COc1ccccc1-c1noc(-c2ccncc2)n1 | 1.1 | -1.0 | 0.1 | 4.6 | -0.4 | 0.0 | . | . | . | .
CC(C)C[C@H](NC1(C(=O)NC2CCCCC2)CCCCC1)C(=O)NCC(c1ccccc1)c1ccccc1 | . | -2.1 | . | -1.2 | . | -0.8 | . | . | . | .
Cc1ccnc(Nc2nc(-c3ccccc3)cs2)c1 | 3.7 | 0.7 | 1.4 | 15.2* | -23.8 | 7.8* | 1.6 | 5.9* | 15.5* | 1.1
O=S1(=O)c2c(NCc3ccco3)cccc2Oc2ccccc2CN1Cc1cn(Cc2ccccc2C(F)(F)F)nn1 | . | -1.5 | -1.0 | -1.7 | . | -3.6 | . | . | . | .
Cc1cccc(Nc2ncnc3c2cnn3C)c1 | -0.5 | -1.5 | -0.1 | 0.9 | 0.6 | -2.2 | . | . | . | .
COc1ccc(Sc2cccc3c2S(=O)(=O)N(C2CC2)C[C@@H](COCc2ccccc2)O3)cc1OC | . | -1.6 | -1.6 | 0.1 | . | -0.7 | . | . | . | .
Cc1[nH]n(-c2ccccc2)c(=O)c1N=Nc1cccc(C(=O)O)c1 | -3.4 | 2.2* | 3.0 | 13.8* | -8.7 | 8.9* | 1.4 | 12.2* | 14.5* | 1.0
c1cncc(-c2noc(-c3ccc4ccccc4c3)n2)c1 | -0.1 | 1.0* | 2.6 | 16.6* | -10.4 | 8.8* | 1.2 | 5.0 | 18.6* | 1.2
N/C(=N\OC(=O)c1cccc2ccccc12)c1cccnc1 | -0.2 | 1.6* | 0.7 | 14.4* | -20.0 | 12.0* | 0.3 | 9.0* | 12.3* | 0.3
O=C(/C=C/c1ccco1)NC(=S)Nc1cc(-c2nc3ccccc3s2)ccc1Cl | 2.1 | 2.8* | 2.5 | 14.8* | . | 11.7* | 0.1 | 5.1 | 6.0 | 0.1
Cc1nonc1C(=O)N/N=C/c1ccc(O)c(O)c1 | -0.2 | -1.0 | 0.7 | 1.8 | 1.7 | -1.8 | . | . | . | .
O=C(O)c1ccc(-c2nc(-c3ccc(Cl)cc3Cl)cs2)cc1 | 1.6 | -0.3 | 0.8 | 8.5 | -12.2 | -0.5 | . | . | . | .
CCc1ccc(-c2cc(C(=O)O)c3ccccc3n2)s1 | -1.0 | 1.1* | 2.4 | 17.2* | -4.1 | 11.4* | 0.7 | 9.1* | 13.9* | 0.6
CCSc1cc(C)nc2c(-c3ccccc3)cnn12 | 3.8 | 2.4* | 4.0* | 17.5* | -4.4 | 13.4* | 1.1 | 10.9* | 15.4* | 0.8
